# Calls of active or inactive are those of the source. Rule for the calls: active = hit-call score of the fitted dose curve at least 0.9, where 1 is the maximum; inactive = score below 0.9.
# Test: ATG_RORE_CIS: Attagene CIS-FACTORIAL HepG2 Assay for human RAR-related Orphan Receptor Element (RORE) (AID 2282959)
# Details: HepG2 Attagene cis-factorial RORE reporter, mRNA; actives raise or lower the signal
# Procedure: ATG_CIS is a cell-based, multiplexed-readout assay that uses HepG2, a human liver cell line, with measurements taken at 24 hours after chemical dosing in a 24-well plate.ATG_RORE_CIS is one of 52 assay component(s) measured or calculated from the ATG_CIS assay. It is designed to make measurements of mRNA induction, a form of inducible reporter, as detected with fluorescence intensity signals by Reverse transcription polymerase chain reaction (RT-PCR) and Capillary electrophoresis technology.Data from the assay component ATG_RORE_CIS was analyzed into 1 assay endpoint. This assay endpoint, ATG_RORE_CIS, was analyzed with bidirectional fitting relative to DMSO as the negative control and baseline of activity. Using a type of inducible reporter, measures of mRNA for gain or loss-of-signal activity can be used to understand the reporter gene at the transcription factor-level as they relate to the gene RORA and RORB and RORC. Furthermore, this assay endpoint can be referred to as a primary readout, because this assay has produced multiple assay endpoints where this one serves a reporter gene function. To generalize the intended target to other relatable targets, this assay endpoint is annotated to the nuclear receptor intended target family, where the subfamily is orphan.
# Human liver HepG2 cells are transiently transfected with multiple reporter transcription units (MRTUs) in 6-well plates using FuGene 6 reagent (Roche; 3 ml FuGene/1 mg DNA). The MRTU constructs are regulated by a cis-regulating element (promoter). […] A major difference between the CIS and TRANS system is that in CIS activities of endogenous TFs are measured, whereas the TRANS assay evaluates changes in activities of exogenous, chimeric NR-Gal4 proteins. […] At the end of 24 hour incubation, total RNA was isolated using TriZol reagent (Invitrogen). The isolated RNA is then reverse-transcribed using oligo(dT) primer and Mo-MLV reverse transcriptase (Invitrogen) with DNAse I (Ambion) treatment for 30 min. The one-tenth of the produced cDNA was amplified by PCR using Taq DNA polymerase (Invitrogen) and two reporter sequence-specific primers. The PCR products were fluorescently labeled by primer extension with 6-arboxyfluorescein (6-FAM) 5'-labeled reporter sequence-specific primer (2 min at 95 C, 20 s at 68 C and 10 min at 72 C) and these products were digested with 5U of HpaI (New England Biolabs) for 2h at 37 C. The fragments were purified using Qiaquick PCR columns (Qiagen), analyzed on an ABI 3130xL genetic analyzer (Applied Biosystems) with peak positions identified by using a set of X-rhodamine (ROX)-labeled MapMarker1000 molecular weight standards (BioVentures). The raw capillary electrophoresis data was processed using Attagraph software (Attagene).
SMILES,outcome,AC50
CCNc1nc(Cl)nc(NC(C)(C)C#N)n1,inactive,
CCOP(=S)(OCC)OC(Cl)C(Cl)(Cl)Cl (stereo not given),inactive,
O=C(O)c1cc(Oc2ccc(C(F)(F)F)cc2Cl)ccc1[N+](=O)[O-],inactive,
CCOP(=S)(Oc1cnc(C(C)(C)C)nc1)OC(C)C (stereo not given),,13.1 µM (active)
COc1cc(OC)nc(Sc2cccc(Cl)c2C(=O)O)n1,inactive,
CC1(C(=O)Nc2ccc(O)c(Cl)c2Cl)CCCCC1,,50 µM (active)
CC(Oc1cccc(Cl)c1)C(=O)O (stereo not given),inactive,
COc1cccc(C(=O)NN(C(=O)c2cc(C)cc(C)c2)C(C)(C)C)c1C,inactive,
Cc1ccn2nc(S(=O)(=O)Nc3c(F)cccc3F)nc2n1,inactive,
CCC(CC)Nc1c([N+](=O)[O-])cc(C)c(C)c1[N+](=O)[O-],inactive,
CSc1nnc(C(C)(C)C)c(=O)n1N,inactive,
COP(=O)(OC)C(O)C(Cl)(Cl)Cl (stereo not given),inactive,
CN(C)NC(=O)CCC(=O)O,inactive,
COc1ccc(C(=CC(=O)N2CCOCC2)c2ccc(Cl)cc2)cc1OC,,5.72 µM (active)
CCCSP(=O)(OCC)Oc1ccc(Br)cc1Cl (stereo not given),inactive,
O=[N+]([O-])c1cc(C(F)(F)F)c(Cl)c([N+](=O)[O-])c1Nc1ncc(C(F)(F)F)cc1Cl,inactive,
CC(C)[C@H](C(=O)O[C@H](C#N)c1cccc(Oc2ccccc2)c1)c1ccc(Cl)cc1,inactive,
CN(C)C(=O)Nc1cccc(C(F)(F)F)c1,inactive,
CNC(=O)ON=C(C)SC,inactive,
C[Si](Cn1cncn1)(c1ccc(F)cc1)c1ccc(F)cc1,,18.7 µM (active)

SMILES,outcome,AC50
CC(=NC#N)N(C)Cc1ccc(Cl)nc1,inactive,
CCOP(=O)(SC(C)CC)N1CCSC1=O (stereo not given),inactive,
CCC(=O)Nc1ccc(Cl)c(Cl)c1,inactive,
CCC(=NOC/C=C/Cl)C1=C(O)CC(C2CCOCC2)CC1=O (stereo not given),inactive,
S=C1NCCN1,inactive,
CNC(=O)ON=C(SC)C(=O)N(C)C,inactive,
CCCCOC(=O)c1ccccc1C(=O)O,inactive,
CC(COc1ccc(Oc2ccccc2)cc1)Oc1ccccn1 (stereo not given),,12.2 µM (active)
CCOP(=O)(NC(C)C)Oc1ccc(SC)c(C)c1 (stereo not given),inactive,
CCOP(=S)(OCC)Oc1ccc2c(C)c(Cl)c(=O)oc2c1,inactive,
CON=C(C(=O)OC)c1ccccc1CON=C(C)c1cccc(C(F)(F)F)c1,inactive,
Nc1c(Cl)cc([N+](=O)[O-])cc1Cl,inactive,
Cc1cc(C2CC2)nc(Nc2ccccc2)n1,inactive,
COP(=O)(OC)OC(Br)C(Cl)(Cl)Br (stereo not given),inactive,
CCOC(=O)CC(SP(=O)(OC)OC)C(=O)OCC (stereo not given),inactive,
CCOP(=S)(OCC)Oc1ccc([N+](=O)[O-])cc1,inactive,
C=C(C)[C@H]1Cc2c(ccc3c2O[C@@H]2COc4cc(OC)c(OC)cc4[C@@H]2C3=O)O1,inactive,
FC(F)C(F)(F)OCC(Cn1cncn1)c1ccc(Cl)cc1Cl (stereo not given),,50 µM (active)
CCOP(=O)(OCC)Oc1cc(C)nc(C(C)C)n1,inactive,
CCCCN(CC)c1c([N+](=O)[O-])cc(C(F)(F)F)cc1[N+](=O)[O-],inactive,

# — PubChem BioAssay (EPA / NIEHS)
